Shown are actives, neighbours in structure and some others; about 1.9% of the full set was active somewhere.
Menin-MLL TR inh = displaces Texas Red mutant MLL peptide from human menin; O00255; Menin + Texas Red MLL mutant peptide, fluorescence polarization; Potency, µM (titrated, usually from 61.6 µM), most hits filed as inhibitors; actives 0.23% (n = 270,000); active means well fitted inhibition curve with a large enough effect in the polarisation, with a control signal flat, not every such curve was filed as active; inconclusive means small, poorly fitted or top-dose-only effect, or effect the other way, or a change in a side signal; inactive means no such curve, though single readings can be large or run the other way; the % refers to the polarisation
MLL CXXC-DNA inh = blocks binding of human MLL CXXC domain to DNA; Q03164; MLL-CXXC / FITC-HOXA9 DNA fluorescence polarization; Potency, µM (top dose mostly 115 µM), actives largely listed as inhibitors; actives 0.037% (n = 290,000); active means well fitted inhibition curve with a large enough effect in the polarisation, with a control signal flat, not every such curve was filed as active; inconclusive means small, poorly fitted or top-dose-only effect, or effect the other way, or a change in a side signal; inactive means no such curve, though single readings can be large or run the other way; the % refers to the polarisation
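Fluorescence polarization: 7 uM MLL-CXXC (stock) preincubated 5 min with compounds, then 50 nM fluorescein-HOX-A9 DNA (stock) added; 30 min ambient. Buffer 50 mM Tris-HCl pH 7.5, 50 mM NaCl, 1 mM DTT, 0.05% BSA.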
Menin MLL FP FL = menin-MLL binding inhibition, fluorescein peptide; Fluorescence polarization, fluorescein-MLL peptide displacement from menin; AID 1766; 290,000 tested, under 10 active; FP activity change, % at 61.4 µM; active means well fitted curve in the direction sought with a large enough effect in the polarisation, not every such curve was filed as active; inconclusive means small, poorly fitted or top-dose-only effect, or effect the other way, or a change in a side signal; inactive means no such curve, though single readings can be large or run the other way; the % refers to the polarisation
ClpP mod = qHTS Assay for Activators of ClpP; purified B. subtilis ClpP, FRET peptide cleavage, 20 min; Potency, µM (top dose mostly 57.5 µM); actives 1.9% (n = 340,000); AID 651965, 2013; ATP-dependent Clp protease proteolytic subunit (Bacillus subtilis (strain 168)), P80244; active means well fitted falling curve with a large enough effect; inconclusive means small, poorly fitted or top-dose-only effect; inactive means no such curve, though single readings can be large or run the other way; further: the source files actives as falling curves though it sought activators and does not explain the sign; nearly all actives have a fitted effect of over 65% in size
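ClpP 10 microg/mL final, pH 8 Tris/KCl buffer with BSA, glycerol, Tween-20; compound pinned in; FRET-FV substrate; RT 20 min; Ex320/Em430; ΔFRET vs ADEP 5.8 microM, DMSO, no enzyme.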
PINK1 modulator = modulators of PINK1 expression; PINK1 immunofluorescence, high-content cytometry, 24 h; Potency, µM (top dose mostly 76.6 µM), usual class: activators; actives 0.2% (n = 410,000); AID 624263; active means well fitted activation curve with a large enough effect; inconclusive means small, poorly fitted or top-dose-only effect; cell line not stated here; further: nearly all actives have a fitted effect of over 65% in size
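Measures PINK1 amount and localization on or inside mitochondria by immunofluorescence. Stable cells get compounds at 5 concentrations for 24 hours before fixation and staining; CCCP controls included.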
Epigenetic reg = derepresses silenced GFP reporter in murine cells; Potency, µM (titrated, usually from 53.9 µM), hits mostly activators; actives 0.2% (n = 280,000); murine LDR cells, GFP reporter derepression, 30 h; active means well fitted activation curve with a large enough effect; inconclusive means small, poorly fitted or top-dose-only effect; further: nearly all actives have a fitted effect of over 60% in size
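Murine LDR cells bearing a silenced CMV-driven GFP reporter were exposed to compound for 30 h at 37 C. After PBS washes, GFP-positive cells (20-120 um objects) counted by laser-scanning microplate cytometry.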
A number is an active result; . = inactive; ? = inconclusive; / = no result given; ! = not confirmed by another sample; [ ] = remark or other dose.

SMILES	Menin-MLL TR inh	MLL CXXC-DNA inh	Menin MLL FP FL	ClpP mod	PINK1 modulator	Epigenetic reg
Cc1ccc(-c2nc(SCC(=O)NCC3CCCO3)c(-c3ccc(C)cc3)[nH]2)cc1 (stereo unspecified)	.	.	.	25µM	.	?
CCOc1ccc(NC(=O)CC2C(=O)N(c3ccc(OC)cc3)C(=O)N2CCC2=CCCCC2)cc1 (stereo unspecified)	/	/	/	.	.	.
CC(C)c1ccc(C2C(C#N)=C(N)N3C(=C2C#N)Sc2ccccc23)cc1 (stereo unspecified)	?	?	?	/	/	20µM
Cc1ccc(C(C)C)c(OCC(=O)Nc2cccc(-c3nc4ncccc4o3)c2)c1	/	/	/	22.4µM	.	.
Cc1cn2c(=O)c(S(=O)(=O)Nc3ccc(OC(F)(F)F)cc3)c(C)nc2s1	/	/	/	.	.	.
Cc1oc(-c2ccccc2NC(=O)c2ccccn2)nc1CNC(=O)c1cccc(C#CC(C)(C)O)c1	/	/	/	/	.	/
COCCn1c(=NC(=O)c2cc(-c3cccs3)nc3ccccc23)sc2cc(S(N)(=O)=O)ccc21	?	.	.	.	.	.
COc1ccc2c(COC(=O)c3ccc(C)c(S(=O)(=O)N4CCOCC4)c3)cc(=O)oc2c1	/	/	/	25µM	.	/
COc1ccc(CN2CCCC(c3nc(-c4ccncc4)ncc3-c3ccccc3C)C2)c(OC)c1 (stereo unspecified)	/	/	/	/	.	/
N#Cc1c(-c2ccc(Br)cc2)cc(-c2cccnc2)nc1N	.	.	.	.	.	.
COc1cc(SC)ccc1C(=O)OCC(=O)NCC(C)C	.	.	.	40µM	.	.
CCC(C)N1C(=O)/C(=C/c2c(NCCCOC(C)C)nc3c(C)cccn3c2=O)SC1=S (stereo unspecified)	?	?	?	.	.	3.2µM
CCc1cc2c(CN3CCN(CCO)CC3)cc(=O)oc2cc1O	.	.	.	14.1µM	.	.
CCN1CCN(c2cc(C)c3cc(NC(=O)c4cncc(Br)c4)ccc3n2)CC1	.	.	.	20µM	.	.
Cc1cnc(-n2ncc(C(=O)N(C)C3CCOC3)c2C)nc1-c1ccc(F)cc1 (stereo unspecified)	/	/	/	/	.	/
COc1ccccc1CCNC(=O)C(=O)NCC(c1ccc2c(c1)OCO2)N1CCOCC1 (stereo unspecified)	/	/	/	.	.	.
COc1cccc(O)c1CN1CCC2(CC1)c1ccccc1[C@@H](NC(=O)c1ccsc1)[C@@H]2OC	/	/	/	/	.	/
CCN(CC)CCN1C(=O)c2ccccc2NC1c1ccc(F)cc1 (stereo unspecified)	.	.	.	31.6µM	.	.
CC(=O)N1CC=C2C(C#N)=C(N)C(C#N)(C#N)C(CCc3ccccc3)C2C1 (stereo unspecified)	.	.	.	.	.	.
O=C(Nc1nc2c(s1)CN(Cc1ccccc1)CC2)c1cccc(S(=O)(=O)N2CCc3ccccc32)c1	7.08µM	?	?	.	.	.
COc1cc(OC)c(/C=C/c2nccc3ccccc23)c(OC)c1	/	/	/	.	?	/
COc1ccc(NCc2cc(=O)[nH]c3ccccc23)cc1	39.8µM	.	.	.	.	/
Cc1cc(-c2ccnc(-n3ncc(C(=O)N(C)Cc4nccs4)c3C)n2)c(C)s1	/	/	/	/	.	/
COc1cccc(C(=O)NCC2Cc3cccc(-c4cccnc4)c3O2)c1 (stereo unspecified)	/	/	/	/	.	/
O=C(O)c1cccc(NC(=O)c2ccc3c(c2)C(=O)N(c2ccccc2)C3=O)c1	.	.	.	8.9µM	.	/
SMILES	Menin-MLL TR inh	MLL CXXC-DNA inh	Menin MLL FP FL	ClpP mod	PINK1 modulator	Epigenetic reg
O=C1C2=C(Nc3ccccc3SC2c2ccccc2C(F)(F)F)c2ccccc21 (stereo unspecified)	/	/	/	.	12.6µM	.
CCc1ccc2occ(CC(=O)Nc3c(C(=O)c4ccccc4)oc4ccccc34)c2c1	/	/	/	22µM	.	.
N#Cc1c(-c2cccc(Br)c2)cc(-c2cccnc2)nc1N	.	.	.	32µM	?	?
Nc1c(C(=O)Nc2ccc(S(=O)(=O)N3CCCC3)cc2)sc2nc3ccc(OC(F)(F)F)cc3cc12	.	.	?	?	?	7.94µM
CC1(C)C(=O)OC(c2c(F)c(F)c(F)c(F)c2F)C2(CCCCC2)C1=O (stereo unspecified)	?	.	.	28µM	.	.
CCCCNS(=O)(=O)c1ccc(OC)c2ncccc12	.	.	.	28µM	.	.
c1cncc(OC2CCN(Cc3ccc4c(c3)CN(Cc3ccc5c(c3)OCCO5)CCO4)CC2)c1	/	/	/	/	.	/
CN1CCCC(CNC(=O)c2cnn(-c3ncc4c(n3)-c3ccccc3CC4)c2C2CC2)C1 (stereo unspecified)	/	/	/	/	.	/
O=S(=O)(NCCNc1ncc(C(F)(F)F)cc1Cl)C(F)(F)F	.	.	.	/	39.8µM	.
CCN(Cc1ccncc1)Cc1ccc2c(c1)CN(C(=O)c1ccc(C)cc1)CCO2	/	/	/	/	.	/
COc1ccc(OC)c(S(=O)(=O)N2CCC3(CC2)CC(=O)c2ccccc2O3)c1	/	/	/	?	.	/
COc1ccc(NC(=O)c2c(NC(=O)COc3ccccc3)sc3c2CCCCC3)cc1	/	/	/	.	.	.
CN1C(=S)SC(N2OC3C(=O)N(c4ccccc4)C(=O)C3C2c2ccc(Cl)cc2)C1(C)C (stereo unspecified)	.	.	.	28.2µM	.	.
Nc1ccc(-c2nc3ccc(C(=O)O)cc3s2)cc1	.	.	.	.	.	.
COC(=O)CNC(=O)COC(=O)c1cc(Cl)cc(Cl)c1N	.	.	.	2.8µM	.	.
CCc1cc(=O)oc2c(C)c(O[C@@H]3O[C@H](CO)[C@@H](O)[C@H](O)[C@H]3O)ccc12	.	.	.	28.2µM	.	/
O=C(O)c1cc(N=Nc2ccc(O)c(C(=O)O)c2)ccc1O	40µM	.	.	/	/	/
COc1ccc(OC)c(C2C3CN(C(C)C)CC=C3C(C#N)=C(N)C2(C#N)C#N)c1 (stereo unspecified)	.	.	?	.	40µM	.
O=C(N/N=C/c1ccc2ncccc2c1)c1cc(-c2cccs2)nc2ccccc12	/	.	.	.	.	.
Cc1cc(C(=O)NCC2CCC3(CCN(Cc4cccc(F)c4F)CC3)O2)n(C)n1 (stereo unspecified)	/	/	/	/	.	/
O=C1NC(c2ccncc2)Nc2ccccc21 (stereo unspecified)	.	.	.	?	.	.
O=C(NCCCN1CCOCC1)c1cc(S(=O)(=O)N2CCN(c3ccccc3)CC2)ccc1Cl	/	/	/	/	.	/
COc1ccc([N+](=O)[O-])cc1NC(=O)C(C)Sc1nc(C)c(C)c(C)n1 (stereo unspecified)	.	.	.	28.2µM	.	.
CCOc1ccc(Nc2oc(/C=C/c3ccc(OC)c(OC)c3)nc2C#N)cc1	/	/	/	?	.	32µM
N=c1c(C(=O)NCc2ccco2)cc2c(=O)n3ccccc3nc2n1Cc1ccc(Cl)cc1	.	.	.	?	.	7.08µM
COCc1cc(C)nc2sc(C(=O)Nc3nccs3)c(N)c12	.[11.7 µM]	.	.	.	.	.

Screens deposited in PubChem BioAssay by National Center for Advancing Translational Sciences (NCATS).
